# PostGolgi yeast: phenotypic screen on post-Golgi transport, primary screen | 0.9% of 98,000 active | AID 739, 2007 | post-Golgi transport phenotypic cell assay | inhibition, % at 10 µM;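 also: yeast cells grown in 1536-well plates; yeast grown about 18 h at 30C before absorbance read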
# CYP2C9 activ: human CYP2C9 activators, primary screen, biochemical, luminescence. activation factor at 5 µM. Cytochrome P450 2C9 (Homo sapiens), P11712. 1.4% of 96,000 active. recombinant CYP2C9, luciferin-H conversion; active compounds read high; factor 1 = untreated enzyme, 0 = blocked. AID 1024, 2008;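 active = activation factor of 2 or more for CYP2C9 at a 5 µM dose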;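 also: 0 = sulfaphenazole-blocked wells and 1 = vehicle-only wells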
# Target sequence (P11712 whole entry, looked up): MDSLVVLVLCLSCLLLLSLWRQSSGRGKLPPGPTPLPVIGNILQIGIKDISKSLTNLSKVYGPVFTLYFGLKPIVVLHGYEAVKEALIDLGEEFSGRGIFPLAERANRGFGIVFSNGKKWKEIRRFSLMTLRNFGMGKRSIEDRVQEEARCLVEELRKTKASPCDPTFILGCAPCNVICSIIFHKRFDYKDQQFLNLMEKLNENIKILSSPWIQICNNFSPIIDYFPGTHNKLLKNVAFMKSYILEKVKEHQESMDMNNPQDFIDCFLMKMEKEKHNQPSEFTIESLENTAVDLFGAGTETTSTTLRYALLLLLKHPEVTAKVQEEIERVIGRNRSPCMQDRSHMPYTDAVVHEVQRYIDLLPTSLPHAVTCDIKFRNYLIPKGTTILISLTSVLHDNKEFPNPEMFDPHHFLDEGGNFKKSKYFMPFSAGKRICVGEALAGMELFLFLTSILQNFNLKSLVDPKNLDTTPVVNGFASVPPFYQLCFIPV
# CYP2C19 activ: human CYP2C19 activators, primary screen, biochemical, luminescence | activation factor at 5 µM | recombinant CYP2C19, luciferin-H EGE luminescence; active compounds read high; 0 = fully inhibited enzyme, 1 = untreated enzyme | Cytochrome P450 2C19 (Homo sapiens), P33261 | 96,000 tested, under 10 active;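 active = activation factor of at least 2 at 5 µM in the primary screen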;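 also: 0 = wells with 2.5 mM tranylcypromine and 1 = vehicle-only wells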
# PostGolgi ctrl: growth inhibition of yeast control strain, primary screen, counter-screen for post-Golgi transport modulator project; 5% of 98,000 active; inhibition, % at 10 µM; efflux-deficient yeast background strain, growth absorbance A615, 16 h
# CYP2C19 inh: blockers of cytochrome P450 2C19 activity – biochemical, luminescence, ADME assay, primary screen | 21% of 96,000 active | inhibition, % at 5 µM | CYP2C19 Supersomes, luciferin-H EGE luminescence, 30 min | P33261 | AID 778, 2007;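 active = CYP2C19 inhibition above a set limit at 5 µM in the primary screen, cut at about 50% in these data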;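 also: plate controls were negative control wells for no effect and 2.5 mM tranylcypromine positive control for full effect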
# CYP2C9 inhib: blockers of cytochrome P450 2C9 activity – biochemical, luminescence, ADME assay, primary screen. CYP2C9 Supersomes, luciferin-H conversion. inhibition, % at 5 µM. 20% of 96,000 active. AID 777, 2007;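 active = blocking of liver enzyme CYP2C9 beyond about 50% at 5 µM, limit read from the data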
# * = called active by the depositor; nt = no result shown. In the library only some 32% were active in any assay of this set; here they are far more common. Rule as the data show it, unless noted: active = inhibition above about 30%; inactive = the rest.
SMILES,PostGolgi yeast,CYP2C9 activ,CYP2C19 activ,PostGolgi ctrl,CYP2C19 inh,CYP2C9 inhib
Cc1cccc(NC(=O)Cn2c(=O)oc3ccccc32)c1,-4,0.9,0.4,4,58*,6
O=C(O)c1ccc(N2Cc3ccccc3C2)cc1O,1,0.5,0.5,10,48,53*
CC(Oc1ccc(C(C)(C)C)cc1)c1ccnc2nc(/N=C/N(C)C)nn12 (stereo unspecified),2,0.9,0.9,14,6,13
C=C(C)CC1N(c2cccc(OC)c2)C(=O)[C@@H]2C(C(=O)O)[C@H]3C=C[C@@]12O3 (stereo partly specified),22,1.2,1,8,0,-19
Cc1ccccc1NC(=O)Cc1nc(CSc2nnc(C3CCCCC3)n2N)cs1,-8,0.2,0.5,-1,55*,84*
COC(=O)C(CC(=O)c1ccc(Cl)cc1)c1ccc(C)cc1 (stereo unspecified),-7,nt,nt,7,nt,nt
CN1CCN(CC(=O)Nc2nc(-c3ccccc3)cs2)CC1,0,1,0.9,7,7,-4
O=C1c2ccccc2C(=O)N1CCCc1nc2ccccc2c(=O)n1Cc1ccco1,-1,0.9,0.9,-5,7,14
COC(=O)c1ccsc1NC(=O)CSc1nnnn1Cc1ccccc1,4,nt,nt,26,nt,nt
Cn1c(SCC(=O)NCc2ccco2)nnc1-c1c[nH]c2ccccc12,0,0.6,0.5,5,52*,38
NC(=O)c1c(-c2ccccc2)oc2ccc(O)cc12,-8,2.1*,0.5,-5,50,-115
Cc1ccc(/C=N\NC(=O)C2COc3cc4ccccc4cc3O2)o1 (stereo unspecified),-4,nt,nt,4,nt,nt
Clc1ccc(-c2nnc(SCc3nc(-c4ccccc4)no3)o2)cc1,-11,0.3,0.9,2,10,71*
C=CCSc1nnc(-c2ccccc2N=Cc2c(C)[nH]n(-c3ccccc3)c2=O)c(=O)[nH]1,-12,0,0.5,0,48,99*
CCCCc1ccc(NC(=O)C2CCCO2)cc1 (stereo unspecified),-5,0.8,0.9,8,11,20
COCCNC(=O)C(OC(=O)CC1Sc2ccccc2NC1=O)c1ccncc1 (stereo unspecified),1,0.1,0.2,22,83*,87*
CCCCC(=O)Nc1ccc2c(c1)nc(CCN1CCOCC1)n2C,4,1.2,1.1,3,-8,-20
CCCc1cc(=O)[nH]c(SCC(=O)NC(=O)OCC)n1,-3,1,1.1,-4,-7,0
CCc1nnc(NC(=O)CSc2nnc(-c3ccco3)n2CC)s1,13,0.4,0.6,8,39,65*
Cc1ccc(-c2nnc(N3CCOCC3)c3ccccc23)cc1S(=O)(=O)NCC1CCCO1 (stereo unspecified),3,0.3,0.5,4,47,71*
O=C(CCc1nc2cccnc2n1Cc1ccccc1)NCCc1ccc(Cl)cc1,7,0.3,0.3,7,71*,69*
CCCNC(=O)COC(=O)c1[nH]c(C)c(C(=O)OCC)c1C,-5,0.4,0.6,16,44,64*
Cc1cc(C)nc(NC(=O)c2cccc([N+](=O)[O-])c2C)n1,1,0.9,0.8,9,16,5
COCCN(CCOC)c1cc(C)c(C#N)c2nc3ccccc3n12,-5,0.9,0.9,-2,10,15
COc1ccc(C(=O)CN2C(=O)C(C)(C)Oc3ccc(C(=O)N4CCCCCC4)cc32)cc1,-4,0.2,0.4,13,57*,78*
SMILES,PostGolgi yeast,CYP2C9 activ,CYP2C19 activ,PostGolgi ctrl,CYP2C19 inh,CYP2C9 inhib
CCC(OC(=O)c1ccco1)C(=O)NCc1ccco1 (stereo unspecified),-3,0.9,0.7,4,33,7
CCc1ccc2c(CN(CC)Cc3nc4ccccc4c(=O)[nH]3)cc(=O)oc2c1,-5,0.6,0.5,-4,48,40
O=S(=O)(Nc1cccnc1)c1cccc(C(F)(F)F)c1,3,1.2,0.8,-2,24,-21
O=C(CN1CCN(c2ccc(F)cc2)CC1)c1ccc2c(c1)OCO2,6,0.7,0.7,4,33,31
COc1ccc2oc(-c3ccccc3)c(C(=O)N3CCOCC3)c2c1,0,0.9,0.8,4,15,10
O=C1CN(C(=O)CC2c3ccccc3-c3ccccc32)CC(=O)N1,-10,0.9,0.8,20,23,10
O=C(COc1cccc2ccccc12)NNC(=O)C1CCCO1 (stereo unspecified),0,1.9,0.9,17,11,-86
N#CC(=C1CCCC1)c1nc(-c2ccccc2)cs1,7,1.1,0.8,-7,17,-11
COc1ccc(OC2C(=O)N(Cc3ccc(F)cc3)C2c2ccc(OC)c(OC)c2)cc1 (stereo unspecified),-2,0.4,0.3,40*,72*,60*
COc1cccc(CN(C(=O)Cc2c[nH]c3ccccc23)C(C(=O)NC2CCCCC2)c2cccs2)c1 (stereo unspecified),6,0,0.1,16,94*,98*
N#CCCCSc1nnc(-c2ccc(Cl)cc2)n1-c1ccccc1,16,0.5,0.7,15,34,50*
CC1=C(C(=O)Nc2ccc(C)cc2)C(c2ccc(C)o2)C2=C(CC(C)(C)CC2=O)N1 (stereo unspecified),-3,1,1,-6,-4,1
CN1CCN(c2nc3c(c(=O)[nH]c(=O)n3C)n2CCSc2ncccn2)CC1,nt,0.9,1,nt,-4,9
O=C(Nc1nc(-c2ccccc2)cs1)C1CCCCN1S(=O)(=O)c1ccc(Cl)cc1 (stereo unspecified),3,0.1,0.7,57*,30,95*
COC(=O)Nc1nnc(-c2ccncc2)s1,-3,0.8,0.6,4,44,19
Cc1ccc(S(=O)(=O)Nc2cc(NC(=O)CN3CCOCC3)ccc2Cl)cc1,0,0.1,0.7,-8,33,86*
COc1cccc(CN(C)C(=O)c2ccc(S(=O)(=O)N3CCCC3)cc2)c1OC,2,0.8,0.7,13,28,20
COc1cccc(NC(=O)c2ccc(CN3CCN(c4ccccc4)CC3)cc2)c1,37*,0.7,0.9,-4,14,30
Cc1csc(SCC(=O)NC(=O)NCc2ccccc2)n1,6,0.8,0.7,42*,28,16
Cc1ccc(-c2n[nH]c(=S)n2Cc2ccccc2)cc1,3,0.6,0.7,7,27,38
Cc1cccc(-n2ccnc2SCC(=O)Nc2cc(C)on2)c1,6,0.8,0.8,-7,25,16
CN(C)CCC(=O)NCC1OCCc2ccccc21 (stereo unspecified),3,1,1,2,-5,0
Cc1cc(Cl)ccc1OC(C)c1nnc(N)s1 (stereo unspecified),0,1,0.4,-3,61*,-1
Cn1nc(C(F)(F)F)c(/C=N/OCc2c(Cl)cccc2Cl)c1Cl,-5,0.2,0.5,6,52*,80*
